# Reference: ChEMBL document CHEMBL5598561, “ASAP - In vitro binding kinetics” (2024)
# Target: Nonstructural protein 3 (Zika virus) (UniProt A0A024AXB9)
# Settings: PRVABC59, Concentration 10.0 uM
# Sequence of Nonstructural protein 3 (Zika virus) (A0A024AXB9 as listed by the source): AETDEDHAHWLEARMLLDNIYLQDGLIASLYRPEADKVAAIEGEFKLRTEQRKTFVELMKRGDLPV
smiles,measurement,setting,value
O=C(NC1CCOCC1)[C@H](Nc1ccc2c(c1)CNC2)c1cc(Cl)cc(C2CC2)c1,pKD,"Immobilization level 10000.0 pg/mm2, Rmax 26.0 pg/mm2, ka 616891.885 M-1s-1, kd 0.14 1/s",6.64
same,pKD,"Immobilization level 12000.0 pg/mm2, Rmax 48.0 pg/mm2, ka 284907.141 M-1s-1, kd 0.112 1/s",6.4
same,pKD,"Immobilization level 13000.0 pg/mm2, Rmax 35.0 pg/mm2, ka 474880.78 M-1s-1, kd 0.123 1/s",6.59
CNCc1cccc(NC(=O)c2cc(Cl)cc3[nH]ncc23)c1,pKD,"Immobilization level 3900.0 pg/mm2, Rmax 52.0 pg/mm2, ka 146599.437 M-1s-1, kd 4.892 1/s",4.48
same,pKD,"Immobilization level 4900.0 pg/mm2, Rmax 92.0 pg/mm2, ka 51361.571 M-1s-1, kd 2.243 1/s",4.36
same,pKD,"Immobilization level 5500.0 pg/mm2, Rmax 53.0 pg/mm2, ka 187092.368 M-1s-1, kd 3.041 1/s",4.79
same,pKD,"Immobilization level 12000.0 pg/mm2, Rmax 56.0 pg/mm2, ka 231928.789 M-1s-1, kd 3.617 1/s",4.81
C[C@@H](N)c1ccc(NC(=O)c2cc(Cl)cc3[nH]ncc23)cc1,pKD,"Immobilization level 3900.0 pg/mm2, Rmax 41.0 pg/mm2, ka 249513.67 M-1s-1, kd 1.946 1/s",5.11
same,pKD,"Immobilization level 4900.0 pg/mm2, Rmax 50.0 pg/mm2, ka 225007.554 M-1s-1, kd 1.686 1/s",5.12
same,pKD,"Immobilization level 5500.0 pg/mm2, Rmax 61.0 pg/mm2, ka 227099.936 M-1s-1, kd 1.979 1/s",5.06
same,pKD,"Immobilization level 10000.0 pg/mm2, Rmax 53.0 pg/mm2, ka 348896.97 M-1s-1, kd 2.109 1/s",5.22
same,pKD,"Immobilization level 12000.0 pg/mm2, Rmax 62.0 pg/mm2, ka 212895.642 M-1s-1, kd 1.524 1/s",5.14
same,pKD,"Immobilization level 13000.0 pg/mm2, Rmax 66.0 pg/mm2, ka 290082.005 M-1s-1, kd 1.572 1/s",5.27
Cc1ncc(Br)cc1C(=O)Nc1ccc2c(c1)CNC2,pKD,"Immobilization level 3900.0 pg/mm2, Rmax 35.0 pg/mm2, ka 305396.759 M-1s-1, kd 1.511 1/s",5.3
same,pKD,"Immobilization level 4900.0 pg/mm2, Rmax 50.0 pg/mm2, ka 284203.309 M-1s-1, kd 1.434 1/s",5.3
same,pKD,"Immobilization level 5500.0 pg/mm2, Rmax 66.0 pg/mm2, ka 223031.106 M-1s-1, kd 1.457 1/s",5.18
same,pKD,"Immobilization level 12000.0 pg/mm2, Rmax 11.0 pg/mm2, ka 147874.405 M-1s-1, kd 1.474 1/s",5
same,pKD,"Immobilization level 13000.0 pg/mm2, ka 192202.373 M-1s-1, kd 1.118 1/s",5.24
O=C(Nc1ccc2c(c1)CNC2)c1cc(Cl)cc(C2CC2)c1,pKD,"Immobilization level 10000.0 pg/mm2, Rmax 36.0 pg/mm2, ka 451548.811 M-1s-1, kd 1.111 1/s",5.61
same,pKD,"Immobilization level 12000.0 pg/mm2, Rmax 40.0 pg/mm2, ka 259383.571 M-1s-1, kd 0.558 1/s",5.67
same,pKD,"Immobilization level 13000.0 pg/mm2, Rmax 32.0 pg/mm2, ka 444846.323 M-1s-1, kd 0.765 1/s",5.76
CN1Cc2ccc(NC(=O)c3cc(Cl)cc4[nH]ncc34)cc2C1,pKD,"Immobilization level 10000.0 pg/mm2, Rmax 20.0 pg/mm2, ka 391825.056 M-1s-1, kd 0.668 1/s",5.77
same,pKD,"Immobilization level 12000.0 pg/mm2, Rmax 38.0 pg/mm2, ka 177362.143 M-1s-1, kd 0.381 1/s",5.67
same,pKD,"Immobilization level 13000.0 pg/mm2, Rmax 24.0 pg/mm2, ka 298987.187 M-1s-1, kd 0.52 1/s",5.76
